# Measured values reported in PubChem BioAssay (NCATS).
# Results filed as inconclusive are left out. Entries that show only a call come without a potency. Activity calls are given as the source filed them. The call rests on the fitted dose curve. Numbered stars: 1 amine (or outer) side, 2 acyl side, 3 side chain; on linkers, the order of the positions; unused ones are H or OH. Bridge positions count the residues as written; N and C are the ends. Square brackets hold non-standard residues; d marks the D form. Peptide text beside a SMILES is read from it. * marks the point of attachment. ξ: configuration not given here. pTerphenylCO(4''-OnC5H11) = CCCCCOc1ccc(-c2ccc(-c3ccc(C(=O)*)cc3)cc2)cc1; ξOrn(4,5-diOH) = O=C(C(CC(O)C(O)N[*:3])N[*:1])[*:2]; ξhTyr(βξ-OH,γξ-OH) = NC(C(=O)O)C(O)C(O)c1ccc(O)cc1; ξPro(3ξ-OH,4ξ-Me) = CC1CNC(C(=O)O)C1O; Hyp = O=C(O)[CH]1C[CH](O)CN1
# Assay: Primary qHTS for Huh7 cytotoxicity: counterscreen for inhibitors of MERS-S pseudotyped particle cell entry (AID 1479147)
# Settings: cell viability read-out; series mostly up to 57.1 µM
# Potency means the concentration at half of the fitted maximal effect.
row,Structure (SMILES),Potency
1,CNC(C)C(O)c1ccccc1 (stereo not drawn),inactive
2,COc1cc(CNC(=O)CCCC/C=C/C(C)C)ccc1O,inactive
3,NC(=O)C1(N2CCCCC2)CCN(CCCN2c3ccccc3CCc3ccccc32)CC1,28.2 µM (active)
4,CC(OC(=O)NCC1(CC(=O)O)CCCCC1)OC(=O)C(C)C (stereo not drawn),inactive
5,COc1ccc(CNCC(O)COc2ccc3[nH]c(=O)ccc3c2)cc1OC (stereo not drawn),inactive
6,C[C@@H](c1nc(-c2ccc(C#N)cc2)cs1)[C@](O)(Cn1cncn1)c1cc(F)ccc1F,inactive
7,CCN(CC)C(=O)[C@]1(c2ccccc2)C[C@H]1CN,inactive
8,OCCOc1ccc(/C(=C(/CCCl)c2ccccc2)c2ccccc2)cc1,inactive
9,C=C1c2c(Cl)ccc(O)c2C(O)=C2C(=O)[C@@]3(O)C(O)=C(C(N)=O)C(=O)[C@@H](N(C)C)[C@@H]3[C@@H](O)[C@H]12,inactive
10,CCCOc1ccc2nc(NC(=O)OC)sc2c1,inactive
11,CC[C@]12C=CCN3CC[C@@]4(c5cc([C@@]6(C(=O)OC)CC7C[C@@H](C(C)(F)F)CN(Cc8c6[nH]c6ccccc86)C7)c(OC)cc5N(C)[C@H]4[C@@](O)(C(=O)OC)[C@@H]1OC(C)=O)[C@@H]32 (stereo partly drawn),inactive
12,O=C(O)[C@H]1OC(O)[C@H](O)[C@@H](O)[C@@H]1O (stereo partly drawn),inactive
13,O=C(NC1CCN(CCCCC2(C(=O)NCC(F)(F)F)c3ccccc3-c3ccccc32)CC1)c1ccccc1-c1ccc(C(F)(F)F)cc1,31.6 µM (active)
14,O=[N+]([O-])c1ccc(Oc2ccc(N=C=S)cc2)cc1,inactive
15,C=CC(=O)N1CCCC(n2nc(-c3ccc(Oc4ccccc4)cc3)c3c(N)ncnc32)C1 (stereo not drawn),inactive
16,CC#CCC(C)[C@H](O)/C=C/[C@@H]1[C@H]2C/C(=C/CCCC(=O)O)C[C@H]2C[C@H]1O (stereo partly drawn),inactive
17,Cc1ccc(C(=O)OCc2ccc([C@@H](CN)C(=O)Nc3ccc4cnccc4c3)cc2)c(C)c1,inactive
18,CC[C@H](C)[C@@H]([C@@H](CC(=O)N1CCC[C@H]1[C@H](OC)[C@@H](C)C(=O)NCCc1ccccc1)OC)N(C)C(=O)[C@@H](NC(=O)[C@H](C(C)C)N(C)C)C(C)C,inactive
19,CCCCCCCCCCCCOC(=O)CS(=O)(=O)O,inactive
20,OCCN1CCN(CC/C=C2/c3ccccc3Sc3ccc(Cl)cc32)CC1,22.4 µM (active)
21,CC(=O)O[C@H]1C[C@@H]2CC[C@@H]3[C@H](CC[C@@]4(C)[C@H]3C[C@H](N3CC[N+](C)(C)CC3)[C@@H]4OC(C)=O)[C@@]2(C)C[C@@H]1N1CC[N+](C)(C)CC1,inactive
22,"CCCCCOc1ccc(-c2ccc(-c3ccc(C(=O)NC4CC(O)C(O)NC(=O)C5C(O)C(C)CN5C(=O)C(C(C)O)NC(=O)C(C(O)C(O)c5ccc(O)cc5)NC(=O)C5CC(O)CN5C(=O)C(C(C)O)NC4=O)cc3)cc2)cc1 (stereo not drawn) ({pTerphenylCO(4''-OnC5H11)}-[ξOrn(4,5-diOH)]T[Hyp][ξhTyr(βξ-OH,γξ-OH)]T[ξPro(3ξ-OH,4ξ-Me)]; lactam 1-C; configuration not given here)",inactive
23,S=C1SCN(Cc2ccccc2)CN1Cc1ccccc1,35.5 µM (active)
